9 sequences from the supplement of paper PMC6555819 can be followed below.

What all share (test): PBM binding z-score (relative to random genomic background probes); higher = stronger binding; sequences stand for … in GC…GCGATTGACAGCGTAGAATGAAGG
The subject of assay [1] is LXRa homodimer (NR concentration 270 nM). The procedure, abridged:
(§1)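 Binding z-scores were set against random background probes. The data came from custom Agilent 4×180K protein-binding microarrays carrying double-stranded probes with 34-nt variable regions, incubated 1 h with ligand-free nuclear receptor dimers. Partner-specific antibodies detected binding, and scanned fluorescence was regression-normalized.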

Assay [2] relates to LXRb homodimer (NR concentration 270 nM). The gist of the method:
as §1

Assay [3] deals with PPARg:RXRa 270nM:90nM, anti-RXR (NR concentration 270 nM, RXRa partner concentration 90 nM). The procedure, abridged: as §1
For assay [4], the system named is PPARg:RXRa 30nM:10nM, anti-RXR (NR concentration 30 nM, RXRa partner concentration 10 nM). The gist of the method:
as §1

Assay [5] deals with PPARg:RXRa 90nM:30nM, anti-RXR (NR concentration 90 nM, RXRa partner concentration 30 nM). The gist of the method: as §1
The subject of assay [6] is PPARg:RXRa DBDmut IVT, anti-RXR (DBD mutation: RXRa K156A/R161A, NR concentration 270 nM, RXRa partner concentration 90 nM). The gist of the method:
as §1

Assay [7] relates to PPARg:RXRa IVT, anti-PPARg (NR concentration 270 nM, RXRa partner concentration 90 nM). The gist of the method: as §1
In assay [8] the test system is PPARg DBDmut:RXRa IVT, anti-PPARg (DBD mutation: PPARg1 K132A/R137A, NR concentration 270 nM, RXRa partner concentration 90 nM). The gist of the method:
as §1

In assay [9] the test system is PPARg DBDmut IVT, anti-PPARg (DBD mutation: PPARg1 K132A/R137A, NR concentration 270 nM). The procedure, abridged: as §1
Assay [10] has as its system PPARg homodimer (NR concentration 180 nM). The procedure, abridged: as §1
The subject of assay [11] is PXR homodimer (NR concentration 270 nM). The gist of the method:
as §1

Assay [12] relates to RARa homodimer (NR concentration 270 nM). The gist of the method:
as §1

For assay [13], the system named is RARb homodimer (NR concentration 270 nM). The procedure, abridged:
as §1

For assay [14], the system named is PPARg:RXRa (NR concentration 180 nM, RXRa partner concentration 90 nM). The gist of the method:
as §1

The test system of assay [15] is PXR:RXRa (NR concentration 270 nM, RXRa partner concentration 90 nM). The procedure, abridged: as §1
For assay [16], the system named is RARa:RXR (NR concentration 270 nM, RXRa partner concentration 90 nM). The gist of the method: as §1

In the case of ATCGAAAGGTCAAAGGTGAGTATACCCACCCGAA, the PBM binding z-score in [1] was found to be 4.82; in [2], 4.53; in [3], 8.89; in [4], 6.69; in assay [5], 8.79; in assay [6], 4.23. In addition, the PBM binding z-score in assay [7] worked out at 6.1; in assay [8] it was 3.13; in assay [9], 3.86; in assay [10], 4.41; in [11], 1.6; in assay [12], 3.03. The sequence also gave a PBM binding z-score in assay [13] of 5.31.
Regarding CAAACGAGGTCACAGAGGTCAAAGTCCGTGCGTA, the PBM binding z-score in [1] was 8.64; in assay [2], 3.01; in assay [14], 9.94; in [3], 8.76; in assay [4], 6.47; in assay [5] it was 8.53. Moreover, the PBM binding z-score in assay [6] worked out at 6.82; in assay [7], 7.63; in [8], 3.35; in assay [9], 5.12; in assay [10] it was 7.88; in assay [11], 15.3. Moreover, the PBM binding z-score in [12] came to 5.39; in [13] it was 5.83.
With CAAAATAGGTCACAGAGGTCAAAGTCCGTGCGTA, the PBM binding z-score in assay [1] worked out at 7.45; in [2] it was 2.61; in assay [14], 9.92; in assay [3], 8.39; in [4], 6.56; in assay [5], 8.55. Further, the PBM binding z-score in [6] was determined as 7.62; in [7], 8.25; in [8] it was 1.92; in [9], 1.23; in assay [10], 4.67; in assay [15] it was 6.99. Moreover, the PBM binding z-score in [11] came out at 10.7; in assay [16], 7.81; in [12], 1.88; in assay [13], 5.93.
For the sequence ATCGAAAGGTCATGAGGTGAGTATACAGAAAGGC, the PBM binding z-score in assay [1] worked out at 4.02; in assay [2] it was 2.52; in assay [14] it was 9.07; in assay [3], 7.95; in [4] it was 5.41; in [5], 7.18. Also, the PBM binding z-score in assay [6] was 4.25; in assay [7], 5.59; in assay [8], 2.8; in assay [9], 3; in assay [10] it was 4.69; in [15] it was 5.71. The results for the PBM binding z-score in assay [11], in [12] and in assay [13] were 0.933, 3.7 and 5.04, respectively.
With CGTCAAAGGTCAATGCTAGGTCAGTGAAAGCATT, the PBM binding z-score was found to be 4.73 in [1]; 3.46 in assay [2]; 8.14 in assay [14]; 8.21 in assay [3]; 5.21 in assay [4]; 7.67 in assay [5]. The PBM binding z-score in assay [6] was determined as 4.79; in [7], 6.13; in [8], 2.05; in assay [9], 0.936; in assay [10] it was 5.64; in [15], 5.96. Moreover, the PBM binding z-score came to 1.66 in assay [11], 6.85 in assay [16], 2.5 in [12] and 5.56 in [13].
In the case of TATACAGGGTCAAAGGTCAGAGTACGAATGTCGA, the PBM binding z-score was 4.72 in assay [1]; 3.86 in assay [2]; 9.79 in assay [3]; 9.88 in [4]; 10.9 in assay [5]; 3.73 in assay [6]. In addition, the PBM binding z-score turned out to be 6.32 in [7]; 2.47 in assay [8]; 1.85 in assay [9]; 2.64 in assay [10]; 1.68 in assay [11]; 2.73 in assay [12]. Besides, the PBM binding z-score in assay [13] is 5.41.
For CAAACAAGGTCACGAAAGGTCAAAGTCGAATGAC, the PBM binding z-score was found to be 8.69 in [1]; 3.83 in assay [2]; 9.38 in [14]; 8.37 in assay [3]; 5.8 in [4]; 7.95 in assay [5]. Further, the PBM binding z-score in assay [6] turned out to be 5.71; in assay [7], 7.11; in [8], 3.1; in assay [9] it was 3.53; in [10], 8.44; in [11], 7.51. Further, the values for the PBM binding z-score in assay [12] and in [13] were 5.3 and 6.14, respectively.
With CAAACAAGGTCACAGAGGTCAAAGTCCGTGCGTA, the PBM binding z-score in assay [1] turned out to be 8.49; in [2] it was 3.24; in assay [14] it was 9.2; in [3] it was 8.4; in assay [4] it was 5.17; in assay [5], 7.73. Moreover, the PBM binding z-score came to 6.04 in assay [6]; 7.16 in assay [7]; 3.22 in [8]; 4.2 in [9]; 6.67 in assay [10]; 14.1 in assay [11]. In addition, the PBM binding z-score in assay [12] turned out to be 3.72; in assay [13], 5.85.
As for TTACCAAGGTCAAAGGTCGTTGATGCACGCCTTG, the PBM binding z-score in [1] was 4.68; in [2] it was 1.83; in assay [3], 8.91; in [4] it was 8.91; in [5] it was 10.4; in assay [6] it was 4.35. Moreover, the PBM binding z-score came out at 6.12 in [7]; 2.16 in [8]; 2.19 in assay [9]; 4.12 in assay [10]; 2.27 in assay [11]; 1.08 in [12]. Besides, the PBM binding z-score in [13] is 4.89.
